Measurements from PubChem BioAssay AID1159580 (chemical genetic matrix, 2015).
Among all 5,500 compounds or so, about 2,000 (36%) were called active. Inconclusive results (about 18%) are left out. No stated cut-off is given here; in the data, active means normalized growth mostly below about 0.91 (no sharp cut-off); inconclusive means no clear call, values can overlap the other calls; inactive means mostly above about 0.92. The list shows a part of the results.

Test: chemical genetic growth profiling, strain panel (AID 1159580);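 further: tested at 20 µM; growth read once vehicle control cultures reached saturation at 30 °C; 1 = growth at the plate median or of vehicle wells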
Details: S. cerevisiae deletion strains, growth OD

Measured: normalized growth

COc1c2c(nc3ccccc13)OC(C(C)(O)CO)C2 (stereo not given)
inactive: locus YAL040C, strain CLN3, stronger effect = lower value 1.01 | locus YCL061C, strain MRC1 (second series), stronger effect = lower value 1.01 | locus YDR363W, strain ESC2, stronger effect = lower value 0.993 | locus YER002W, strain NOP16, stronger effect = lower value 1.01 | locus YJR075W, strain HOC1, stronger effect = lower value 0.994 | locus YMR263W, strain SAP30, stronger effect = lower value 0.998 | locus YMR307W, strain GAS1, stronger effect = lower value 1.01 | locus YNL128W, strain TEP1, stronger effect = lower value 1.02 | locus YNL153C, strain GIM3, stronger effect = lower value 1.04 | locus YNL175C, strain NOP13, stronger effect = lower value 1.01 | locus YNL197C, strain WHI3, stronger effect = lower value 1.01 | locus YNL224C, strain SQS1, stronger effect = lower value 1.01 | locus YOR083W, strain WHI5 (second series), stronger effect = lower value 1 | locus YPL055C, strain LGE1, stronger effect = lower value 0.99 | locus YPL241C, strain CIN2, stronger effect = lower value 1
